Results filed as inconclusive are left out. The source made the active and inactive calls. The calls were made as follows, unless noted: active = hit-call score of the fitted dose curve at least 0.9, where 1 is the maximum; inconclusive = response in the unintended direction; inactive = score below 0.9.
What was measured:
[1] = read-out: Glyceraldehyde-3-phosphate dehydrogenase (Homo sapiens) (UniProt P04406); experiment: CLD_GAPDH_6hr: CellzDirect (CLD) Gene Expression Assay for Baseline Control (Glyceraldehyde 3-phosphate dehydrogenase) at 6 hours (AID 2283681);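 also: active means increased signal relative to DMSO vehicle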
How it was run: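 Primary human hepatocytes from two donor preparations, dosed at multiple concentrations with 0.2% DMSO vehicle; GAPDH mRNA measured 6 h after dosing by chemiluminescent quantitative nuclease protection assay (qNPA) on denatured lysates. Serves as background control; cytotoxicity annotated by morphology.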

[2] = read-out: HMG-CoA synthase (HMGCS2), HMGCS2 (gene 3158); experiment: CLD_HMGCS2_6hr: CellzDirect (CLD) Gene Expression Assay for HMG-CoA synthase (HMGCS2) at 6 hours (AID 2283682);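 also: actives raise HMGCS2 transcript above the 0.2% DMSO vehicle baseline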
How it was run: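 Primary human hepatocytes dosed daily with fresh chemical, 0.2% DMSO vehicle; HMGCS2 mRNA measured at 6 h by qNPA chemiluminescence. Gain of signal fitted against DMSO; cytotoxicity flagged from phase-contrast morphology.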

[3] = read-out: xenobiotic metabolism (CYP1A2), CYP1A2 (gene 1544); experiment: CLD_CYP1A2_24hr: CellzDirect (CLD) Gene Expression Assay for xenobiotic metabolism (CYP1A2) at 24 hours (AID 2283683)
How it was run: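 Primary human hepatocytes from two donor preparations dosed daily with multiple concentrations of chemical, 0.2% DMSO vehicle. CYP1A2 mRNA at 24 h quantified by qNPA chemiluminescence; gain of signal analyzed relative to DMSO. Cytotoxicity flagged by phase-contrast morphology.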

[4] = read-out: Cytochrome P450 2C19 (Homo sapiens) (UniProt P33261); experiment: CLD_CYP2C19_24hr: CellzDirect (CLD) Gene Expression Assay for xenobiotic metabolism (CYP2C19) at 24 hours (AID 2283687);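 also: activity means mRNA induction above DMSO vehicle baseline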
How it was run: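 Primary human hepatocytes (two donor preparations) dosed daily with fresh test chemical in 0.2% DMSO vehicle; CYP2C19 mRNA induction measured at 24 h by quantitative nuclease protection assay with chemiluminescence, fitted for gain of signal versus DMSO.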

[5] = read-out: Cytochrome P450 2C9 (Homo sapiens) (UniProt P11712); experiment: CLD_CYP2C9_24hr: CellzDirect (CLD) Gene Expression Assay for xenobiotic metabolism (CYP2C9) at 24 hours (AID 2283688)
How it was run: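 Primary human hepatocytes from two donor preparations, dosed daily for two days at multiple concentrations; vehicle 0.2% DMSO. CYP2C9 mRNA induction at 24 h measured by qNPA chemiluminescence relative to DMSO; cytotoxicity annotated from morphology.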

[6] = read-out: Cytochrome P450 3A4 (Homo sapiens) (UniProt P08684); experiment: CLD_CYP3A4_24hr: CellzDirect (CLD) Gene Expression Assay for xenobiotic metabolism (CYP3A4) at 24 hours (AID 2283689)
How it was run: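 Primary human hepatocytes from two donors dosed daily with fresh compound for two days, 0.2% DMSO vehicle. CYP3A4 mRNA at 24 hr by qNPA chemiluminescence; gain-of-signal fit versus DMSO, cytotoxicity flagged by morphology.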

[7] = read-out: HMG-CoA synthase (HMGCS2), HMGCS2 (gene 3158); experiment: CLD_HMGCS2_24hr: CellzDirect (CLD) Gene Expression Assay for HMG-CoA synthase (HMGCS2) at 24 hours (AID 2283691)
How it was run: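 Primary human hepatocytes from two donor preparations, dosed daily with fresh solutions; vehicle 0.2% DMSO, 24 h harvest. HMGCS2 mRNA quantified by qNPA with S1 nuclease digestion and chemiluminescence; gain fitted versus DMSO, cytotoxicity annotated by morphology.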

[8] = read-out: Cytochrome P450 3A4 (Homo sapiens) (UniProt P08684); experiment: CLD_CYP3A4_48hr: CellzDirect (CLD) Gene Expression Assay for xenobiotic metabolism (CYP3A4) at 48 hours (AID 2283698)
How it was run: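 Primary human hepatocytes from two donor preparations dosed daily for two days with multiple chemical concentrations, 0.2% DMSO vehicle. CYP3A4 mRNA at 48 h by quantitative nuclease protection assay, chemiluminescence, positive fit versus DMSO; cytotoxicity flagged morphologically.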

[9] = read-out: xenobiotic metabolism (CYP2C9), CYP2C9 (gene 1559); experiment: CLD_CYP2C9_48hr: CellzDirect (CLD) Gene Expression Assay for xenobiotic metabolism (CYP1A2) at 48 hours (AID 2283701; active = hit-call score of the fitted dose curve at least 0.9, where 1 is the maximum; inactive = score below 0.9)
How it was run: (§1)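 Primary human hepatocytes (two donor preparations) dosed daily for two days with test chemicals, 0.2% DMSO vehicle; harvested at 48 h. mRNA induction quantified by qNPA chemiluminescence, fitted for gain of signal against DMSO baseline; cytotoxicity annotated from phase-contrast morphology.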

[10] = read-out: Broad substrate specificity ATP-binding cassette transporter ABCG2 (Homo sapiens) (UniProt Q9UNQ0); experiment: CLD_ABCG2_48hr: CellzDirect (CLD) Gene Expression Assay for ABC Transporter (ABCG2) at 48 hours (AID 2283704);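 as to AC50: potency for induction of ABCG2 mRNA above the DMSO baseline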
How it was run: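 Primary human hepatocytes from two donors, dosed daily for 2 days, 0.2% DMSO vehicle, several concentrations. ABCG2 mRNA at 48 h by qNPA chemiluminescence, gain fitted versus DMSO; cytotoxicity flagged by morphology.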

[11] = read-out: organic anion transporter (SLCO1B1), SLCO1B1 (gene 10599); experiment: CLD_SLCO1B1_48hr: CellzDirect (CLD) Gene Expression Assay for organic anion transporter (SLCO1B1) at 48 hours (AID 2283707)
How it was run: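 Primary human hepatocytes from two donor preparations dosed daily for two days with multiple concentrations, 0.2% DMSO vehicle. SLCO1B1 mRNA at 48 h by quantitative nuclease protection assay, chemiluminescence; gain-of-signal fitted versus DMSO.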

[12] = read-out: alkyl and aryl transferase (GSTA2), GSTA2 (gene 2939); experiment: CLD_GSTA2_48hr: CellzDirect (CLD) Gene Expression Assay for alkyl and aryl transferase (GSTA2) at 48 hours (AID 2283708);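 also: active means mRNA induction above DMSO vehicle baseline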
How it was run: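 Primary human hepatocytes dosed daily for two days (0.2% DMSO vehicle), harvested at 48 h. GSTA2 mRNA induction measured by quantitative nuclease protection assay with chemiluminescent imaging, fitted for gain of signal relative to DMSO.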

[13] = read-out: Glyceraldehyde-3-phosphate dehydrogenase (Homo sapiens) (UniProt P04406); experiment: CLD_GAPDH_24hr: CellzDirect (CLD) Gene Expression Assay for Baseline Control (Glyceraldehyde 3-phosphate dehydrogenase) at 24 hours (AID 2283692)
How it was run: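 Primary human hepatocytes (two donor preparations) dosed daily for two days, 0.2% DMSO vehicle; GAPDH mRNA measured at 24 h by qNPA chemiluminescence as a background control, gain-of-signal fitted against DMSO.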

[14] = read-out: xenobiotic metabolism (CYP1A1), CYP1A1 (gene 1543); experiment: CLD_CYP1A1_48hr: CellzDirect (CLD) Gene Expression Assay for xenobiotic metabolism (CYP1A1) at 48 hours (AID 2283705)
How it was run: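 Primary human hepatocytes from two donors dosed daily for two days at multiple concentrations, 0.2% DMSO vehicle; CYP1A1 mRNA induction at 48 h by qNPA chemiluminescence. Cytotoxicity noted by phase-contrast morphology.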

[15] = read-out: Cytochrome P450 2C9 (Homo sapiens) (UniProt P11712); experiment: CLD_CYP2C9_48hr: CellzDirect (CLD) Gene Expression Assay for xenobiotic metabolism (CYP2C9) at 48 hours (AID 2283701)
How it was run: as §1

[16] = read-out: Glyceraldehyde-3-phosphate dehydrogenase (Homo sapiens) (UniProt P04406); experiment: CLD_GAPDH_48hr: CellzDirect (CLD) Gene Expression Assay for Baseline Control (Glyceraldehyde 3-phosphate dehydrogenase) at 48 hours (AID 2283706);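 also: active means higher GAPDH mRNA than DMSO vehicle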
How it was run: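 Primary human hepatocytes dosed daily for two days with fresh chemical at multiple concentrations, 0.2% DMSO vehicle; GAPDH mRNA measured at 48 h by quantitative nuclease protection assay with chemiluminescence, fitted upward relative to DMSO as background control.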

[17] = read-out: organic anion transporter (SLCO1B1), SLCO1B1 (gene 10599); experiment: CLD_SLCO1B1_24hr: CellzDirect (CLD) Gene Expression Assay for organic anion transporter (SLCO1B1) at 24 hours (AID 2283690)
How it was run: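 Primary human hepatocytes (two donor preparations) dosed daily for two days with chemicals at multiple concentrations, 0.2% DMSO vehicle. SLCO1B1 mRNA at 24 h measured by qNPA chemiluminescence; induction fitted relative to DMSO.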

Measured: AC50

Chain of Glyceraldehyde-3-phosphate dehydrogenase (Homo sapiens) (P04406 whole entry, looked up): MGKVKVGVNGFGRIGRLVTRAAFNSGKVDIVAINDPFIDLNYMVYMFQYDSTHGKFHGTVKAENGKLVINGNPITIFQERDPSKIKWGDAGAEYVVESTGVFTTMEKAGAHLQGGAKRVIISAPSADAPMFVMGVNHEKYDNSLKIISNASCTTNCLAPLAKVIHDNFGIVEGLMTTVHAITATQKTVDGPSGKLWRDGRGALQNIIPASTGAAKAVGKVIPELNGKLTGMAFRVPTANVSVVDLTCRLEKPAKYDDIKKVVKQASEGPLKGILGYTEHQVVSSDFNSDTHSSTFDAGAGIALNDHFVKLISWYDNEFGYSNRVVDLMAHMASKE
Chain of Broad substrate specificity ATP-binding cassette transporter ABCG2 (Homo sapiens) (Q9UNQ0 whole entry, looked up): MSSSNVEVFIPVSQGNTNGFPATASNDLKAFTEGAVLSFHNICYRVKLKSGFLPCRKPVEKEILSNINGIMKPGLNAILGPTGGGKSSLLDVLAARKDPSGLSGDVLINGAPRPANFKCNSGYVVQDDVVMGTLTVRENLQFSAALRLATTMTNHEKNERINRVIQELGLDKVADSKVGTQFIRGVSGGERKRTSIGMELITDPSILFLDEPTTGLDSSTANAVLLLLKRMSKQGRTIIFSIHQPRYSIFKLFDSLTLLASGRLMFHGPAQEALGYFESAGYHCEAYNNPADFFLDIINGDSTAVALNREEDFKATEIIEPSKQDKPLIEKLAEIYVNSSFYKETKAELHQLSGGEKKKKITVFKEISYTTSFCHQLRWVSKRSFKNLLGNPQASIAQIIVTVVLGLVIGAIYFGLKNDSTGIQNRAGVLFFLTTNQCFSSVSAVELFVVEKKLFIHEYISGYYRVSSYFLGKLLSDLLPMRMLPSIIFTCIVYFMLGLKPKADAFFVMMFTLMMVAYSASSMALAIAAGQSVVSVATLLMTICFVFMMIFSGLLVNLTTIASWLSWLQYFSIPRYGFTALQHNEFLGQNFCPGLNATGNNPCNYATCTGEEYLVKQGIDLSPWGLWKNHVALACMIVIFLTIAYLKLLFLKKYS
Chain of Cytochrome P450 2C19 (Homo sapiens) (P33261 whole entry, looked up): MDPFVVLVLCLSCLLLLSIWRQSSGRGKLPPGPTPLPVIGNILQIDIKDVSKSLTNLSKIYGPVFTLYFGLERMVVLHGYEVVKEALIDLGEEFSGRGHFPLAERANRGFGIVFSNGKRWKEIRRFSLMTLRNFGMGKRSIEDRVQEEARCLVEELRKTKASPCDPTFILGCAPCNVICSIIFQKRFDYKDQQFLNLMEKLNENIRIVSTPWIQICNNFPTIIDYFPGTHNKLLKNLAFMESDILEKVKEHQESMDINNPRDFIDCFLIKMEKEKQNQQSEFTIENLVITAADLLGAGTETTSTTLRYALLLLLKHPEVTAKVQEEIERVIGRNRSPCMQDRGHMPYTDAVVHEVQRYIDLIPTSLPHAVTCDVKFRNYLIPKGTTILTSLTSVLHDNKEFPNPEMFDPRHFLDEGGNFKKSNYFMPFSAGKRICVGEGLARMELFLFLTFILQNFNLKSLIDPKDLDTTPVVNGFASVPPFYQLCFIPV
Chain of Cytochrome P450 3A4 (Homo sapiens) (P08684 whole entry, looked up): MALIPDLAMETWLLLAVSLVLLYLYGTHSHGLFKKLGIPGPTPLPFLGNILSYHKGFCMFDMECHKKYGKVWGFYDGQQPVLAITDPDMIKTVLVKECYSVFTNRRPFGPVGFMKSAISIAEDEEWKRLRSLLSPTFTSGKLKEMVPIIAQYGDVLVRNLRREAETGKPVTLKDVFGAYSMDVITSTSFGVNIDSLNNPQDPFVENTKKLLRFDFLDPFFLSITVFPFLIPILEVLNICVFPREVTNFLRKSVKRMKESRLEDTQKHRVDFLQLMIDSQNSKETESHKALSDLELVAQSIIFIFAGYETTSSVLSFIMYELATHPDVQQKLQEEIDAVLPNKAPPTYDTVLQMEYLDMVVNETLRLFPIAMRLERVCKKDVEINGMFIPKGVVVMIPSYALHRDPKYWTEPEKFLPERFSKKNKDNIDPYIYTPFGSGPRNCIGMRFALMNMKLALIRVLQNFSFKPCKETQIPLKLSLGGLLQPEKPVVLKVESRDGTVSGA

COc1c(Cl)ccc(Cl)c1C(=O)O
active: [9] 0.0267 µM
not listed: [13] | [14] | [15] | [16] | [17]
inactive: all other assays above

COC(=O)c1ccccc1S(=O)(=O)NC(=O)Nc1nc(OC(F)F)cc(OC(F)F)n1
active: [3] 0.233 µM
inactive: [1] | [4] | [7] | [13] | [14] | [11]

CCOC(=O)COc1cc(-n2ncc(C(F)(F)F)c(C)c2=O)c(F)cc1Cl
active: [6] 20 µM | [8] 5.32 µM
not listed: [3] | [5] | [9] | [11] | [17]
inactive: all other assays above

COc1nc(C)nc(NC(=O)NS(=O)(=O)c2ccccc2OCCCl)n1
inactive: [1] | [3] | [4] | [16] | [12]
active: [6] 6.77 µM

CC(C)(C)[C@@H](O)[C@@H](Cc1ccc(Cl)cc1)n1cncn1
active: [2] 1.9 µM | [6] 2.66 µM | [8] 2.15 µM | [14] 3.97 µM
inactive: [1] | [3] | [13] | [10] | [12]

COC(=O)c1ccccc1C(=O)O
not listed: [5] | [8] | [9] | [11] | [12] | [15] | [17]
inactive: all other assays above

S=C([S-])NCCNC(=S)[S-].[Mn+2]
active: [10] 3.4 µM | [14] 3.58 µM
inactive: [1] | [2] | [3] | [6] | [13] | [8] | [16]

COC(=O)c1ccc(CNS(C)(=O)=O)cc1S(=O)(=O)NC(=O)Nc1nc(OC)cc(OC)n1
inactive: [1] | [3] | [4] | [6] | [7] | [14] | [16] | [12]

CCCCOC(=O)C(C)Oc1ccc(Oc2ccc(C(F)(F)F)cn2)cc1 (centres undefined)
inactive: [1] | [2] | [4] | [5] | [6] | [7] | [8] | [16] | [11]

CCC(C)OC(=O)N1CCCCC1CCO (centres undefined)
not listed: [5] | [6] | [9] | [15]
inactive: all other assays above

CCSC(=O)N(CC(C)C)CC(C)C
not listed: [2] | [5] | [6] | [9] | [10] | [14] | [15]
inactive: all other assays above

C#CCOC(=O)[C@@H](C)Oc1ccc(Oc2ncc(Cl)cc2F)cc1
not listed: [5] | [9] | [14]
inactive: all other assays above

Source: PubChem BioAssay (EPA / NIEHS)
